L3MBTL1 inh – blocks human L3MBTL1; Q9Y468; AlphaScreen L3MBTL1–H3K9me1 peptide binding; Potency, µM (doses to about 57.1 µM), for inactives: top-dose activity, negative = inhibition, hits mostly inhibitors; hit rate 0.66% among 230,000; AID 485360; further: on the % scale 0 is the no-effect control and ±100 the full control effect; nearly all actives have a fitted effect of over 60% in size
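L3MBTL1 50 nM + b-AHA-H3(1-15)K9me1 75 nM, 30 min RT; compound added, 30 min RT; streptavidin donor/Ni-chelate acceptor beads 10 ug/mL each final, 30 min RT dark; AlphaScreen read.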
GLS inhibitor – blocks human kidney-isoform glutaminase activity; GLS enzymatic activity, qHTS titration; Potency, µM (series often up to 45.5 µM), without a hit: at the highest dose activity change, negative = inhibition, most hits filed as inhibitors; hit rate 0.21% among 410,000; AID 624170; further: on the % scale 0 is the no-effect control and ±100 the full control effect
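Glutamate formation by hKGA was monitored fluorometrically using coupled glutamate oxidase, HRP and Amplex Red. Substrate was added as 1 mM L-glutamine solution; incubation was 30 min at RT after an initial read.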
G9a inh – G9a (human) methyltransferase inhibition | G9a H3K9 monomethylation, AlphaScreen, 2 h | Potency, µM (doses to about 102 µM), for the others: at the highest dose activity, negative = inhibition, most hits filed as inhibitors | hit rate 8.8% among 350,000 | Q96KQ7; further: on the % scale 0 is the no-effect control and ±100 the full control effect; nearly all actives have a fitted effect of over 75% in size
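Readings reflect AlphaScreen signal from monomethyl-H3K9 antibody detection. HMT at 20 nM; substrate b-H3K9 500 nM; cofactor SAM 20 uM; 2 h RT reaction; compounds tested as titrations in qHTS with 15 min preincubation.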
HP1b chromo inh – inhibitors of HP1-beta chromodomain binding to methylated histone tails | P83916 | AlphaScreen HP1-beta / biotin-H3K9me3 peptide binding | Potency, µM (titrated, usually from 114 µM), without a hit: at the highest dose activity change, negative = inhibition, hits mostly inhibitors | hit rate 0.56% among 390,000 | AID 540317; further: nearly all actives have a fitted effect of over 70% in size
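Compound inhibition of the preformed complex between 50 nM HP1-beta and 50 nM biotinylated H3K9me3 peptide was read by AlphaScreen. Buffer was PBS pH 7.4 with 0.01% Tween-20. Incubations ran 30 min at room temperature, with 10 ug/mL donor/acceptor beads.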
JMJD2A Tudor – inhibitors of human JMJD2A Tudor domain; AlphaScreen JMJD2A-Tudor / H3K4me3 peptide binding; Potency, µM (highest dose often 114 µM), inactives show top-dose activity change, negative = inhibition, most hits filed as inhibitors; hit rate 4.4% among 390,000; AID 504339; further: on the % scale 0 is the no-effect control and ±100 the full control effect; nearly all actives have a fitted effect of over 50% in size
BAZ2B inh – blocks human BAZ2B | Q9UIF8 | AlphaScreen BAZ2B-H3K14Ac peptide displacement | Potency, µM (titrated, usually from 114 µM), inactives show top-dose activity change, negative = inhibition, hits mostly inhibitors | hit rate 4.4% among 360,000 | AID 504333; further: on the % scale 0 is the no-effect control and ±100 the full control effect; nearly all actives have a fitted effect of over 60% in size
Target sequence (Q9UIF8 whole entry, looked up): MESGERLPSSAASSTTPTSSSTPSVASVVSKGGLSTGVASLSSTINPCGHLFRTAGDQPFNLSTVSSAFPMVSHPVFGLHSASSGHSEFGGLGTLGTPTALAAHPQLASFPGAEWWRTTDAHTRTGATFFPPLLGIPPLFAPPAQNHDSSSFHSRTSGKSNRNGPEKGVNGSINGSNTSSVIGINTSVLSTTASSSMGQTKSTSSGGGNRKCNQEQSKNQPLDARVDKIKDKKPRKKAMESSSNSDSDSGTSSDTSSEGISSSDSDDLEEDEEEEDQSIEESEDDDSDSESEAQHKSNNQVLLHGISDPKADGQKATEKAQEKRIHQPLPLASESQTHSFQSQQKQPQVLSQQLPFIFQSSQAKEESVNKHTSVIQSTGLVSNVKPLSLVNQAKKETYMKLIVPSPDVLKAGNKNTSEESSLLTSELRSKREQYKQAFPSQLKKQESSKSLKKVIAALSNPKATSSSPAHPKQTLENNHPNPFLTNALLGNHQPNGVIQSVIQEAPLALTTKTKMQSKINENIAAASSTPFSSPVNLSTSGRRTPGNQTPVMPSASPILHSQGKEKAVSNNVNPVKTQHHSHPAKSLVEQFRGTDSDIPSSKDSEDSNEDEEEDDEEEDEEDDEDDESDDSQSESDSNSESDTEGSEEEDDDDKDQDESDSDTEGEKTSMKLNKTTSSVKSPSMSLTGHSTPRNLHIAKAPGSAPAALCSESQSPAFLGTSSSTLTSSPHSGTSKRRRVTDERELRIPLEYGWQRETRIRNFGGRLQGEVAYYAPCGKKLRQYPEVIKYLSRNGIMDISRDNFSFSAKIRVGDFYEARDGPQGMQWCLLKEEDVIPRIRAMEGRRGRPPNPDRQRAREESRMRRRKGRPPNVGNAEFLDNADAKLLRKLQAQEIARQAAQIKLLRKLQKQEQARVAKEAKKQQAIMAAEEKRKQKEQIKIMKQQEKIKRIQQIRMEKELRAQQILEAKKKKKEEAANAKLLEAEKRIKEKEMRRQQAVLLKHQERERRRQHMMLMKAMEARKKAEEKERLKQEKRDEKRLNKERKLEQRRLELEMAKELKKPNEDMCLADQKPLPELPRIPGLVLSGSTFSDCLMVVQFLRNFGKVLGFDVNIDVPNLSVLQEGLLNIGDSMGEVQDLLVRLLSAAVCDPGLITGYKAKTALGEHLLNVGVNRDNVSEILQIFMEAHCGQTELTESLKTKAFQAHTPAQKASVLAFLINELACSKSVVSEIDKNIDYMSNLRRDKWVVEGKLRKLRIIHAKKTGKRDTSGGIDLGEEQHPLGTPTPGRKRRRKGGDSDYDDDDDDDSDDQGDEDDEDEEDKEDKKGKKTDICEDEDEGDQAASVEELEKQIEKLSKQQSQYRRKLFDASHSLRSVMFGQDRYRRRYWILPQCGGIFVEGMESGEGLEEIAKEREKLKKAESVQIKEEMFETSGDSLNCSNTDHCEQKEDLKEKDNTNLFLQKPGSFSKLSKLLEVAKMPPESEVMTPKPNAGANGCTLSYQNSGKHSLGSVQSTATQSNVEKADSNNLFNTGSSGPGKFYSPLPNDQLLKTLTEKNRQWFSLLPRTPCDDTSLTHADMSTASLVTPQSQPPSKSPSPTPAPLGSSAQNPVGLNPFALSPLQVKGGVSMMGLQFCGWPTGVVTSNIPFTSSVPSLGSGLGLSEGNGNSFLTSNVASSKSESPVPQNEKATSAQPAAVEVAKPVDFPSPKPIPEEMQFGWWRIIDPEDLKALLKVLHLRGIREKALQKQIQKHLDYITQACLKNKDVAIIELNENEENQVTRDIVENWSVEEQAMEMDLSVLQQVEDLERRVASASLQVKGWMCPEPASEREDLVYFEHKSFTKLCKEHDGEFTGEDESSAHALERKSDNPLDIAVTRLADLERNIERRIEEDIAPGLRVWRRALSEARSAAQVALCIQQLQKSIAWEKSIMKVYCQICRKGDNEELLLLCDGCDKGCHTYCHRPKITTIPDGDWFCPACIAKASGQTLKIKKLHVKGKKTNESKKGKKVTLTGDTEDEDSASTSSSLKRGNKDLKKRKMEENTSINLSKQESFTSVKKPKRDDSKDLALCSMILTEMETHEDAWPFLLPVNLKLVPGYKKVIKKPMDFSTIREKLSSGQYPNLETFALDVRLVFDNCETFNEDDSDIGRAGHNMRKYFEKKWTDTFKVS
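Multi-concentration screen (max 110 uM) measuring displacement of acetylated histone H3 peptide from BAZ2B by AlphaScreen, using 50 nM protein, 50 nM peptide and 10 ug/mL streptavidin donor plus Ni-chelate acceptor beads.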
The depositor's hits bear a star; ? = inconclusive; / = no result shown; ! = a repeat was not active; [ ] = remark or other dose. This is a sample that favours compounds with a hit; in the whole collection about 10% have one here. The call rests on the fitted dose curve; in most records, active means well fitted curve in the direction sought with a large enough effect; inconclusive means small, poorly fitted or top-dose-only effect, or another doubt; inactive means no such curve, though single readings can be large; an effect the other way counts as inactive or inconclusive. Potency means the concentration at half of the fitted maximal effect.

SMILES	L3MBTL1 inh	GLS inhibitor	G9a inh	HP1b chromo inh	JMJD2A Tudor	BAZ2B inh
CCCCc1cc(=O)oc2cc(C)c3c(C(C)(C)C)coc3c12	/	4%	-36%[59 µM]	4%	28%	-20%
Cc1cccc(NC(=O)C2CCCC2)c1	-2%	6%	25%[59 µM]	19%	-4%	13%
Cc1cc(NS(=O)(=O)c2ccc(NC(=O)COc3ccc(Br)cc3)cc2)nc(C)n1	/	?	/	2%	20µM*	-22%
CNS(=O)(=O)c1ccc2c3c(cccc13)C(=O)N2	0%	-2%	/	40%	0%	0%
CCOc1ccc(OCCC(=O)OCC(=O)Nc2ccc3c(c2)OCO3)cc1	-1%	0%	45µM*	-20%	-35%	-38%
COc1ccc2[nH]cc(CCNc3ncncc3-c3cccc(NS(C)(=O)=O)c3)c2c1	/	/	-34%[0.501 µM]	/	/	/
CCN1CCCC1CNc1ncnc2c1[nH]c1ccc(Cl)cc12 (stereo not given)	-6%	16%	50µM*	15%	-20%	-1%
CC(=O)NNC(=S)NC(=O)c1ccccc1	12%	6%	6.3µM*	13%	20µM*	1%
CCn1c(=O)c(=O)n(CC)c2cc(N3CCCCC3)c(NC(=O)c3cccc(OC)c3)cc21	/	1%	-35%[59 µM]	13%	-9%	1%
COc1ccc(CNC(=O)c2ccc3c(c2)N(Cc2cc(C)ccc2C)C(=O)CS3)cc1	/	4%	7%[59 µM]	10%	-9%	0%
COc1ccc(-c2cc3nc(C4CCN(C(=O)OC(C)(C)C)CC4)c(C(=O)O)cn3n2)cc1	6%	16%	79µM*	20%	-11%	-32%
CC1CCc2nc(-c3cc4ccc(O)cc4oc3=O)sc2C1 (stereo not given)	/	/	/	29%[57 µM]	35%[57.1 µM]	/
O=C(O)c1ccccc1OC1=NS(=O)(=O)c2ccccc21	/	/	/	/	79µM*	/
Cc1ccc(S(=O)(=O)NNC(=O)c2cnn(-c3ccc(Cl)cc3)c2C(F)(F)F)cc1	-13%	?	56µM*	1%	-17%	-21%
Cc1nn(C)c(C)c1S(=O)(=O)Nc1ccc2c(c1)OCO2	-5%	32%	50µM*	18%	-27%	?
Cc1c(CN(C)C)c2c(n1Cc1ccccc1)C(=O)c1ccc(Br)cc1-2	/	-6%	18µM*	?	40µM*	22µM*
COc1ccc(C(O)(C(=O)NNc2ccc(C)cc2)c2cccs2)cc1 (stereo not given)	/	11%	6%[2.33 µM]	31%	-19%	-6%
CCOC(=O)c1ccccc1NC(=O)CSc1nccn1Cc1ccco1	/	-5%	-4%[59 µM]	10%[57 µM]	-25%	-33%
COC(=O)c1ccc(NC(=O)CCS(=O)(=O)c2ccc(Br)cc2)cc1	/	38%	56µM*!	-21%	-28%	56µM*!
COc1ccc(-c2cc(C(=O)N3CCN(c4ccccc4)CC3)c3ccccc3n2)cc1OC	/	5%	?	-11%	?	-36%
COc1cc(CN2CCN(c3ccccc3C)CC2)cc([N+](=O)[O-])c1O	-13%	49%	79µM*	?	4µM*	?
COC(=O)N1CC=CC1(C)C(=O)NCc1cc(F)cc(C(F)(F)F)c1 (stereo not given)	4%	-5%	10%	44%	-4%	3%
CCc1nnc(NS(=O)(=O)c2ccc(N=Cc3c(C)[nH]n(-c4ccc(Cl)cc4)c3=O)cc2)s1	-9%	-2%	-8%[59 µM]	-1%	-21%	?
COc1ccc(S(=O)(=O)Nc2cc3c(cc2NCc2ccccc2)n(C)c(=O)n3C)cc1	/	60%	16µM*	2%	50µM*	45µM*
C=CCNC(=S)NNC(=O)COc1ccc(Br)cc1	1%	13%	32µM*	25%	?	5%
SMILES	L3MBTL1 inh	GLS inhibitor	G9a inh	HP1b chromo inh	JMJD2A Tudor	BAZ2B inh
COc1ccc(S(=O)(=O)N(CC(=O)Nc2ccc(F)c(Cl)c2)c2ccc(C)cc2)cc1OC	/	-2%	5%[59 µM]	34%	-5%	1%
COc1ccc(/C=N/NC(=O)c2[nH]c3ccc(Br)cc3c2-c2ccccc2)c(C(=O)O)c1OC	-13%	28%	?	16%[57 µM]	?	50µM*
COc1ccc(Nc2cc(C(=O)NCCCN3CCN(c4ccccc4F)CC3)c3ccccc3n2)c(OC)c1	/	19%	13µM*	-33%	10µM*	/
N#Cc1cccc(-c2cc(NCc3ccccc3)ncn2)c1	/	/	-5%[0.501 µM]	/	/	/
COc1ccc(OC)c(NCc2cccn2-c2nnc(N3CCCCC3)s2)c1	/	6%	8.9µM*	?	50µM*	-37%[57.1 µM]
O=C(CCN1C(=O)c2ccccc2Sc2ncccc21)Nc1ccc(F)cc1	/	-11%	?	10%	-31%	-35%
COc1cc(-c2noc(-c3ccc(NCc4ccco4)c([N+](=O)[O-])c3)n2)cc(OC)c1OC	/	2%	-24%[59 µM]	35%	-16%	?
C=CCNc1oc(Cc2cccc3ccccc23)nc1C#N	/	-2%	50µM*	35%	?	50µM*
Cc1ccc(-n2c(C)cc(C(=O)OCC(=O)N(C)C3CCS(=O)(=O)C3)c2C)cc1 (stereo not given)	-13%	10%	50µM*	-10%	-23%	?
O=C1C(C=Nc2ccccc2O)=C(O)c2ccccc21	-7%	-5%	2%[59 µM]	24%	-26%	-27%
O=C(COc1ccccc1Cl)Nc1nnc(S(=O)(=O)N2CCCCCC2)s1	-3%	9%	56µM*!	47%	-16%	-3%
Cc1c(C(=O)NCc2cccc(Br)c2)oc2ccc3c(c12)C(=O)CC(C)(C)O3	/	-2%	-4%[59 µM]	8%	-16%	-6%
C=CCn1c(N)c(C(=O)N2CCN(C)CC2)sc1=S	-3%	-1%	-26%[59 µM]	-8%	-8%	1%
Cc1cccc(N2CCN(C(=O)CN3C(=O)COc4ccc(S(=O)(=O)N5CCCCCC5)cc43)CC2)c1C	/	0%	-32%[59 µM]	12%	-27%	-21%
CC(=O)c1ccc(NC(=O)c2cc(=O)[nH]c3ccccc23)cc1	-2%	?	-1%[59 µM]	76%	-7%	-26%
